# Screening results deposited in PubChem by Broad Institute.
# NOMO-1 viab: STK33 inhibitor candidate reducing NOMO-1 cell viability | NOMO-1 AML viability, CellTiter-Glo luminescence, 72 h | inhibition, % (test concentration not listed) | actives 7.5% (n = 37,000); in the data active = inhibition above about 80%; inconclusive = no clear call, values can overlap the other calls
# Shh pathway inh: Sonic Hedgehog pathway inhibition. Shh-LIGHT2 Gli-luciferase reporter, 30 h. inhibition, % (test concentration not listed). actives 2.1% (n = 22,000);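 active = mean inhibition across valid replicates above about 65%, limit read from the data; inconclusive = mean under the limit, yet half or more replicates past it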;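 note: pathway switched on by Shh-conditioned medium diluted 1 in 25 in low serum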
# PD-1 reverse act: reversal of PD-1 mediated T-cell inhibition; primary human CD4 T cells, PD-L1 beads, CellTiter-Glo 96 h; activation, % (concentration not given with the values); 29,000 tested, under 10 active; AID 2316; call rule not given here
# MITF inh: inhibitors of MITF; TRPM1 promoter luciferase, luminescence, 24 h; inhibition, % (concentration not given with the values); actives 0.28% (n = 37,000); in the data active = inhibition above about 85%; inconclusive = no clear call, values can overlap the other calls; inactive = below about 68%;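 note: human melanocyte line stably carrying TRPM1 promoter luciferase reporter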
# Hits are given with their value; . = inactive; ? = inconclusive; / = no result given. Hits are enriched below; roughly 8.1% of the tested compounds scored in any of these assays.
SMILES,NOMO-1 viab,Shh pathway inh,PD-1 reverse act,MITF inh
C/C1=C/CCC2=CC(OC2=O)C(C)(C)/C=C/C1=O (stereo unspecified),119,.,.,.
COc1ccccc1N1CCN(CCCCNC(=O)c2ccc(-c3ccc(C(C)=O)cc3)cc2)CC1,.,92.1,/,.
C[C@@H]1CN([C@H](C)CO)C(=O)c2cc(NC(=O)Cc3cn(C)c4ccccc34)ccc2O[C@H]1CN(C)Cc1ccccc1,.,/,/,.
C[C@@H]1CCCCO[C@@H](CN(C)Cc2ccc(C(F)(F)F)cc2)[C@@H](C)CN([C@H](C)CO)C(=O)c2cc(NC(=O)CCCN(C)C)ccc2O1,.,/,.,.
CNC[C@H]1Oc2ccc(NC(=O)C3CC3)cc2C(=O)N([C@H](C)CO)C[C@@H]1C,.,.,.,.
COC(=O)CCc1[nH]c2ccccc2c1Sc1ccccc1,140.2,.,.,.
C[C@@H]1CN([C@@H](C)CO)C(=O)c2cc(NC(=O)Cc3cn(C)c4ccccc34)ccc2O[C@@H]1CN(C)Cc1ccc(C(F)(F)F)cc1,106,.,.,.
Cc1ccc(S(=O)(=O)Nc2cccc3c2O[C@@H](CN(C)Cc2ccc(-c4ccccc4)cc2)[C@@H](C)CN([C@@H](C)CO)C3=O)cc1,91,.,.,.
C[C@@H]1CCCCO[C@@H](CN(C)Cc2ccc(C(F)(F)F)cc2)[C@@H](C)CN([C@H](C)CO)C(=O)c2cc(NC(=O)c3ccccc3)ccc2O1,93,/,.,.
C[C@@H]1CCCCO[C@@H](CN(C)Cc2ccccc2)[C@@H](C)CN([C@H](C)CO)C(=O)c2cc(NC(=O)Nc3ccc(C(F)(F)F)cc3)ccc2O1,115,.,.,.
C[C@@H]1CN([C@@H](C)CO)C(=O)c2cccc(NC(=O)Nc3ccc(C(F)(F)F)cc3)c2O[C@H]1CN(C)C(=O)Nc1ccc(F)cc1,117,.,.,.
O=C(COc1ccc(Cl)cc1C1C2=C(CCCC2=O)NC2=C1C(=O)CCC2)Nc1ccc(Cl)cc1,115.6,/,.,.
C[C@H]1CN([C@@H](C)CO)C(=O)Cc2cc(NC(=O)Nc3cccc4ccccc34)ccc2O[C@H]1CN(C)Cc1ccc(C(=O)Nc2ccccc2N)cc1,105,/,.,.
COc1ccc(NC(=O)Nc2ccc3c(c2)C(=O)N([C@H](C)CO)C[C@H](C)[C@@H](CN(C)Cc2ccc(C(F)(F)F)cc2)OCCCC[C@@H](C)O3)cc1,110,.,/,.
C[C@@H]1CN([C@H](C)CO)C(=O)c2cc(NC(=O)Nc3ccc(C(F)(F)F)cc3)ccc2O[C@H]1CN(C)Cc1ccc(-c2ccccc2)cc1,126.2,.,.,.
Cc1ccc(S(=O)(=O)Nc2cccc3c2O[C@@H](CN(C)Cc2ccc(Cl)c(Cl)c2)[C@@H](C)CN([C@H](C)CO)C3=O)cc1,119.0,113.2,.,.
C[C@@H]1CCCCO[C@@H](CN(C)S(=O)(=O)c2ccccc2)[C@@H](C)CN([C@H](C)CO)C(=O)c2cc(NS(=O)(=O)c3ccccc3)ccc2O1,.,.,.,.
C[C@@H]1CN([C@@H](C)CO)C(=O)Cc2cc(NC(=O)CCCCCC(=O)Nc3ccccc3N)ccc2O[C@@H]1CN(C)Cc1ccc(Oc2ccccc2)cc1,140,/,.,.
C[C@@H]1CN([C@@H](C)CO)C(=O)c2cccc(NC(=O)NC3CCCCC3)c2O[C@@H]1CN(C)C(=O)Nc1ccc(C(F)(F)F)cc1,94,.,.,.
COc1ccc(S(=O)(=O)Nc2ccc3c(c2)C(=O)N([C@H](C)CO)C[C@@H](C)[C@@H](CN(C)Cc2ccc(Cl)c(Cl)c2)O3)cc1,116,78,.,.
COc1ccc(NC(=O)Nc2ccc3c(c2)CC(=O)N([C@H](C)CO)C[C@@H](C)[C@@H](CN(C)S(=O)(=O)c2ccc(C)cc2)O3)cc1,.,/,.,.
C[C@H]1CN([C@@H](C)CO)C(=O)c2cc(NS(=O)(=O)c3cccs3)ccc2O[C@@H]1CN(C)C,.,.,.,.
C[C@@H]1CN([C@@H](C)CO)C(=O)c2cccc(NC(=O)Nc3ccc(C(F)(F)F)cc3)c2O[C@@H]1CN(C)Cc1ccc(C(F)(F)F)cc1,?,.,.,.
C[C@@H]1CN([C@@H](C)CO)C(=O)c2cc(NS(=O)(=O)c3ccccc3)ccc2O[C@H]1CN(C)Cc1ccc(C(=O)Nc2ccccc2N)cc1,.,/,.,.
CS(=O)(=O)c1sc(NC(=O)Nc2ccc(Cl)cc2)c2c1C=CCC2,122,106,.,.
SMILES,NOMO-1 viab,Shh pathway inh,PD-1 reverse act,MITF inh
C[C@H](CO)N1C[C@H](C)[C@@H](CN(C)Cc2ccc(C(=O)Nc3ccccc3N)cc2)Oc2c(NS(=O)(=O)c3ccc(F)cc3)cccc2C1=O,.,/,.,.
N#CC1=C(N)Oc2c(sc3ccccc23)C1c1ccccc1OC(=O)c1ccccc1Cl (stereo unspecified),115,.,.,.
Cc1c(C)c(C)c(CSC2CC(=O)N(c3ccccc3)C2=O)c(C)c1C (stereo unspecified),.,.,.,.
COc1cc(O)c2c(=O)cc(-c3ccc(OC)c(-c4c(O)cc(O)c5c(=O)cc(-c6ccc(O)cc6)oc45)c3)oc2c1,108,.,/,?
CC(C)NC(=O)N(C)C[C@H]1Oc2c(NC(=O)c3nc4ccccc4s3)cccc2C(=O)N([C@H](C)CO)C[C@H]1C,.,.,.,.
CC(Oc1ccc(C(C)(C)C)cc1)c1nc(-c2cccnc2)no1 (stereo unspecified),81,/,.,.
C[C@@H]1CN([C@H](C)CO)C(=O)c2cc(NS(=O)(=O)c3ccccc3)ccc2O[C@@H]1CN(C)Cc1ccc(-c2ccccc2)cc1,121,.,.,.
CCOc1ccc(C)cc1S(=O)(=O)n1cnc2ccccc21,127,/,.,.
Cc1noc(C)c1NC(=O)N(C)C[C@@H]1Oc2ccc(NC(=O)CCC(F)(F)F)cc2C(=O)N([C@@H](C)CO)C[C@H]1C,.,.,.,.
C=C1C(=O)O[C@@H]2C[C@H](C)[C@@H]3CC(=O)C(C)=C3C[C@H]12,121,.,.,.
C[C@H]1CN([C@@H](C)CO)C(=O)Cc2cc(NC(=O)CCCCCC(=O)Nc3ccccc3N)ccc2O[C@@H]1CN(C)Cc1ccc(Oc2ccccc2)cc1,122,/,.,.
CC(C)NC(=O)Nc1ccc2c(c1)C(=O)N([C@@H](C)CO)C[C@@H](C)[C@@H](CN(C)Cc1ccc3c(c1)OCO3)O2,.,/,.,.
C=C(CO)C(=O)O[C@H]1C[C@H]2C(=C)C[C@H](OC(=O)C(=C)CO)[C@H]3C(=C)C(=O)O[C@@H]3[C@H]2C1=C,117.4,.,.,.
C[C@H](CO)N1C[C@H](C)[C@H](CN(C)S(=O)(=O)c2ccc(F)cc2)Oc2ccc(NS(=O)(=O)c3ccc(Cl)cc3)cc2CC1=O,.,.,.,.
C[C@@H]1CN([C@H](C)CO)C(=O)Cc2cc(NC(=O)NC3CCCCC3)ccc2O[C@@H]1CN(C)Cc1ccc(C(F)(F)F)cc1,109,.,.,.
CNC[C@@H]1Oc2ccc(NC(=O)Nc3ccc4c(c3)OCO4)cc2CC(=O)N([C@H](C)CO)C[C@@H]1C,.,/,/,.
COc1ccc(NC(=O)N(C)C[C@H]2Oc3c(cccc3N(C)C)C(=O)N([C@@H](C)CO)C[C@H]2C)cc1,.,.,.,.
COc1ccc(-c2cc(=O)c3c(O)cc(O[C@@H]4O[C@H](C(=O)O)[C@@H](O)[C@H](O)[C@H]4O)cc3o2)cc1,.,.,.,.
COc1ccc(C=Nc2ccc(Br)cc2)cc1,.,69,.,.
C[C@@H]1CN([C@H](C)CO)C(=O)c2cccc(NC(=O)NC3CCCCC3)c2O[C@@H]1CN(C)C(=O)Nc1ccc(C(F)(F)F)cc1,.,.,/,.
CC(C)NC(=O)N(C)C[C@@H]1Oc2ccc(NC(=O)CCN3CCOCC3)cc2CC(=O)N([C@H](C)CO)C[C@H]1C,.,.,.,.
Cc1ccc(OCC(=O)NCCN2CCOCC2)c(Br)c1,.,/,.,.
COc1ccc(Oc2c(C(F)(F)F)oc3cc(OCC(=O)Nc4ccccc4F)ccc3c2=O)cc1,96,/,.,.
Cc1noc(C)c1S(=O)(=O)N(C)C[C@@H]1Oc2ccc(NS(=O)(=O)c3cccs3)cc2CC(=O)N([C@H](C)CO)C[C@@H]1C,.,/,/,.
